# Measured values as given in article PMC5540273 (PLoS ONE, 2017).
# How the values were obtained:
# Settings in all cases: concentration: 1 μM, replicates: in singlicate; n = 1
# ULK3 = test system: ULK3
# VEGFR2 = test system: T1, VEGFR2
# T1 construct: gene KDR
# VPS34 = test system: T2, VPS34
# T2 construct: gene PIK3C3
# VRK2 = test system: VRK2
# WEE1 = test system: WEE1
# WEE2 = test system: WEE2
# WNK1 = test system: WNK1
# WNK2 = test system: WNK2
# WNK3 = test system: WNK3
# WNK4 = test system: WNK4
# YANK1 = test system: T3, YANK1
# T3 construct: gene STK32A
# YANK2 = test system: T4, YANK2
# T4 construct: gene STK32B
# YANK3 = test system: T5, YANK3
# T5 construct: gene STK32C
# YES = test system: T6, YES
# T6 construct: gene YES1
# YSK1 = test system: T7, YSK1
# T7 construct: gene STK25
# YSK4 = test system: T8, YSK4
# T8 construct: gene MAP3K19
# ZAK = test system: ZAK
# ZAP70 = test system: ZAP70
# p38-alpha = test system: T9, p38-alpha
# T9 construct: gene MAPK14
# p38-beta = test system: T10, p38-beta
# T10 construct: gene MAPK11
# 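Further: KINOMEscan kinase panel screen.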
SMILES,%Inh (ULK3) [%],%Inh (VEGFR2) [%],%Inh (VPS34) [%],%Inh (VRK2) [%],%Inh (WEE1) [%],%Inh (WEE2) [%],%Inh (WNK1) [%],%Inh (WNK2) [%],%Inh (WNK3) [%],%Inh (WNK4) [%],%Inh (YANK1) [%],%Inh (YANK2) [%],%Inh (YANK3) [%],%Inh (YES) [%],%Inh (YSK1) [%],%Inh (YSK4) [%],%Inh (ZAK) [%],%Inh (ZAP70) [%],%Inh (p38-alpha) [%],%Inh (p38-beta) [%]
C[C@@H]1CC[C@H](C(=O)NC2CCCCC2)CN1c1cc(-c2ccc3c(N)n[nH]c3c2)nc(N)n1 [GSK2291363],11,8,31,0,34,26,16,4,21,0,6,3,26,21,24,27,9,0,36,0
Nc1ncnc2c1ncn2-c1ccc(Cl)cc1 [AH2635],2,0,0,15,0,11,0,0,34,32,0,0,0,0,0,27,0,0,32,0
CCC(=O)c1c(-c2ccccc2)c2cc(Cl)ccc2c(=O)n1Cc1cc(C(=O)NC2CC2)n(C)n1,2,0,20,0,0,0,0,0,0,22,0,9,20,0,4,0,23,0,16,0
CCC(=O)c1c(-c2ccccc2)c2cc(Cl)ccc2c(=O)n1Cc1cc(S(C)(=O)=O)n(CC(F)F)n1,0,0,0,0,0,0,0,0,0,0,0,8,0,0,0,0,0,11,10,2
CC(C)(C)c1ccc(C(=O)Nc2cn3cc(-c4ccccc4)ccc3n2)cc1,12,0,0,1,6,0,0,0,0,16,0,0,0,2,0,21,14,0,0,11
Cc1nc(N(C)[C@H]2CN(C(=O)CC#N)CC[C@H]2C)c2cc[nH]c2n1,0,0,0,0,0,13,0,0,0,0,0,0,6,18,0,0,0,0,0,1
Cc1cccc(-c2cc(-c3c[nH]nc3-c3ccccn3)ccn2)c1 [GW679395],5,0,0,26,13,1,11,22,36,38,0,0,15,29,0,36,0,0,47,0
COC(=O)c1c(-c2ccccc2)c2cc(C)ccc2c(=O)n1Cc1ccccc1,0,0,0,0,0,6,0,0,0,0,0,0,17,0,0,0,25,0,8,0
O=C(NCCNc1ccnc(Nc2ccc(F)cc2)n1)Nc1ccc2c(c1)OCO2 [GSK1379882],21,9,0,0,13,6,5,18,30,12,0,1,0,0,17,9,100,0,19,0
COc1ccc(-c2cc3c(C)nc(N)nc3n([C@H]3CC[C@H](OCCO)CC3)c2=O)cn1,3,0,0,0,0,0,0,0,0,0,14,0,0,0,0,0,1,0,0,0
O=C(Nc1n[nH]c2cc(-c3ccccc3F)ccc12)C1CC1 [SB-733371],33,4,0,0,5,0,0,0,0,6,0,0,0,0,0,87,0,0,4,9
CCC(=O)c1c(-c2ccccc2)c2cc(Cl)ccc2c(=O)n1Cc1ccc(C(=O)O)cc1,0,0,7,0,0,4,0,0,0,0,0,4,5,0,0,0,0,0,23,0
COc1cc2nccc(Nc3ccc(OCc4ccc(NC(C)=O)cc4)cc3)c2cc1OC.Cl [GW440135],13,96.2,0,35,29,12,2,16,39,0,0,4,0,11,0,0,10,16,18,0
COc1ccc(CNC(=O)NC2CCN(c3ccnc(Nc4ccc(F)cc4)n3)C2)cc1 (stereo not drawn) [GSK1379706],0,9,33,33,10,9,0,30,49,50,12,0,0,0,25,0,0,20,44,0
COC(=O)c1c(-c2ccccc2)c2cc(Br)ccc2c(=O)n1Cc1ccc(S(C)(=O)=O)cc1,13,0,0,0,0,16,0,13,0,0,0,6,36,0,4,13,32,0,17,9
O=C(Nc1n[nH]c2nc(-c3ccccc3)c(Br)cc12)C1CC1 [SB-708998],11,2,0,0,0,0,2,0,9,0,7,10,11,12,0,95.3,9,5,7,41
Nc1nc(N)c2nc(-c3ccccc3)[nH]c2n1 [SKF-12778],30,0,0,5,8,0,9,9,11,17,0,1,13,11,0,68,22,14,0,7
Cl.c1ccc(Cn2cnc3cc(Nc4ncnc5ccccc45)ccc32)cc1 [GW272142],5,0,0,0,4,12,2,21,35,44,0,0,18,7,0,29,0,21,0,0
Cc1cccc(-c2nc(Nc3ccc4c(cnn4C)c3)c3ccccc3n2)n1 [GW876731],0,0,56,15,0,0,18,7,21,0,0,0,32,0,0,42,0,14,10,7
CN1C(=O)C(Nc2cc(Cl)c(O)c(Cl)c2)=C(c2ccc(Cl)cc2)C1=O [SB-404321],0,0,0,90.3,0,15,0,35,0,0,0,0,0,0,0,0,0,0,2,0
Cc1c(Cn2c(C)nn3c(=O)cc(N4CCO[C@H](C)C4)nc23)cccc1C(F)(F)F [GSK2373690],21,0,59,0,5,5,11,4,20,0,11,18,8,10,6,33,9,0,0,0
COc1ccc(-c2cc3c(C)nc(N)nc3n([C@H]3CC[C@H](O)CC3)c2=O)cn1,0,0,0,0,0,0,0,0,0,18,0,0,0,0,0,0,0,0,0,0
CCc1nc(-c2cccc(C)c2)c(-c2ccncc2)s1,12,0,0,0,0,0,0,0,0,0,36,16,0,7,0,8,0,0,72,52
Cl.NS(=O)(=O)c1cccc(Nc2cc(-c3ccc(F)cc3)n[nH]2)c1 [GW824645],12,35,29,18,0,0,35,0,25,13,0,0,0,0,8,0,0,0,0,0
COc1cc2ncn(-c3cc(OCc4ccc(S(C)(=O)=O)cc4)c(C(N)=O)s3)c2cc1OC [GW869979],22,20,33,2,0,0,0,58,0,51,7,0,0,28,0,57,0,17,1,1
COc1ccc(-c2coc3ccc(-c4nnc(SCc5cccc(C#N)c5)o4)cc23)cc1,81,10,0,0,0,8,0,0,0,3,21,12,11,0,0,0,23,0,5,11
Cc1ccc(-c2ccc3c(ccc4sc5c(c43)NC[C@@H](C)N=C5N(C)C)n2)cn1,0,0,0,0,0,0,0,0,0,0,0,0,0,0,0,0,0,0,0,0
CN1C(=O)C(Nc2ccccc2)=C(c2ccccc2)C1=O [SB-300079],7,0,30,19,51,1,0,0,33,26,0,2,0,0,3,8,0,23,0,10
COc1cc(Nc2nccc(N3CCC(NC(=O)C4COc5ccccc5O4)C3)n2)cc(OC)c1OC (stereo not drawn) [GSK1379761],69,0,16,41,10,0,1,19,46,50,9,0,19,27,0,8,14,0,26,0
CCS(=O)(=O)c1ccc(OC)c(Nc2ncc(-c3ccc(F)cc3)o2)c1.Cl [GW591947],0,0,21,0,12,0,2,4,21,0,11,2,2,6,3,10,0,0,0,0
